# HT1080 IDH1KD tx = HT-1080 IDH1 knockdown cell toxicity (counter line); Potency, µM (titrated, usually from 46.1 µM), usual class: cytotoxic; HT-1080 IDH1 knockdown viability, ATP luminescence, 48 h; 360,000 tested, 2% active
#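 In this qHTS, HT-1080 cells depleted of IDH1 are exposed for 48 h at 37 °C to compound titrations. Toxicity is scored from CellTiter-Glo luminescence, with DMSO as full viability and medium alone as none.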
# KB-3-1 tox = KB-3-1 parental cell cytotoxicity; 400,000 tested, 1.4% active; KB-3-1 viability, CellTiter-Glo ATP luminescence, 72 h; Potency, µM (titrated, usually from 46.1 µM), usual class: cytotoxic; also: nearly all actives have a fitted effect of over 60% in size
#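 Cytotoxicity in the drug-sensitive parental line KB-3-1 was scored as loss of CellTiter-Glo luminescence following 72 h incubation with compound. Values come from curve fitting of normalized concentration-response data.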
# HT1080NT lethal = kills 2HG-producing HT-1080-NT fibrosarcoma cells | Potency, µM (top dose mostly 46.1 µM), hits mostly cytotoxic | 360,000 tested, 1.6% active | HT-1080-NT fibrosarcoma viability, CellTiter-Glo ATP luminescence, 48 h;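 also: NT is the 2HG producing partner of a matched IDH1 knockdown line; nearly all actives have a fitted effect of over 55% in size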
#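 A 48-hour cytotoxicity screen used HT-1080-NT cells plated 2 hours before compound delivery. ATP-based CellTiter-Glo luminescence measured viability, normalized to DMSO and no-cell controls.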
# SW480 rereplic = DNA re-replication induction in SW480 cells; Potency, µM (top dose mostly 46.1 µM), actives largely listed as activators; SW480 DNA re-replication, Hoechst DNA content imaging, 48 h; 340,000 tested, 1.8% active; also: nearly all actives have a fitted effect of over 55% in size
#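 Compounds, transferred as 23 nL by pin tool, were incubated with cells for 48 hr; DNA content per nucleus was then quantified by Hoechst staining and fluorescence plate imaging.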
# MCF10A rerep = induces DNA re-replication in MCF 10a normal breast cells; MCF 10A DNA re-replication, Hoechst nuclear intensity, 48 h; Potency, µM (series often up to 46.1 µM), actives largely listed as activators; 350,000 tested, 2.9% active; also: nearly all actives have a fitted effect of over 50% in size
# KB-V1 MDR tox = kills drug-selected multidrug resistant KB-V1 cells; KB-V1 MDR cells viability, CellTiter-Glo, 72 h; Potency, µM (highest dose often 46.1 µM), hits mostly cytotoxic; 400,000 tested, 3.4% active; AID 1347076; also: nearly all actives have a fitted effect of over 60% in size
#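 Cytotoxicity via CellTiter-Glo luminescence after 72 h compound exposure at 37 degrees C. Cells: drug-selected KB-V1 line, DMEM phenol-red free plus 10% FBS. Compounds tested at multiple concentrations; normalized data fitted to concentration-effect curves.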
# A number is an active result; i = inactive; ? = inconclusive; nt = not tested or not shown; [ ] = another dose, or the depositor's remark. This is a sample that favours compounds with a hit; in the whole collection about 7.9% have one here. Calls follow the shape of the dose curve; as a rule, active = well fitted curve in the direction sought with a large enough effect; inconclusive = small, poorly fitted or top-dose-only effect, or another doubt; inactive = no such curve, though single readings can be large; an effect the other way counts as inactive or inconclusive.
SMILES,HT1080 IDH1KD tx,KB-3-1 tox,HT1080NT lethal,SW480 rereplic,MCF10A rerep,KB-V1 MDR tox
N#CC1=C(N)N(c2ccc(Br)cc2)C2=C(C(=O)CCC2)C1c1cccnc1 (centres undefined),?,i,13µM,?,?,i
O=Cc1cccc(C=O)c1,nt,i,nt,nt,nt,i
COc1cccc(OCCCn2cc(/C=C3/C(=N)N4C=C(C)SC4=NC3=O)c3ccccc32)c1,?,i,?,i,8.2µM,i
COc1ccc(Cn2c(C(=O)O)c(CNCc3cccs3)c3ccc(C)cc32)cc1,nt,?,nt,nt,nt,i
CSc1nc2c(cnn2-c2ccc(C)c(C)c2)c(=O)[nH]1,i,1.64µM,i,i,i,?
Cc1ccc(NC(=O)CCc2c[nH]c3ccccc23)nc1,?,4.1µM,?,3.3µM,?,?
Cc1noc(C)c1NC(=O)N(C)C[C@@H]1OCc2cn(nn2)CCCC(=O)N([C@H](C)CO)C[C@H]1C,i,i,i,nt,nt,i
CC1CC2=C(NC(=S)NC2c2ccc(F)cc2)/C(=C/c2ccc(F)cc2)C1 (centres undefined),?,i,10µM,?,i,i
Cc1cccc(C(=O)N2CCC(=O)N(C(COCc3cccc(C(F)(F)F)c3)Cc3ccccc3)CC2)c1 (centres undefined),i,i,?,?,?,?
CCN(CC)S(=O)(=O)c1ccc(C(=O)Nc2nc3c(Cl)cc(Cl)cc3s2)cc1,nt,21µM,nt,nt,nt,i
CCOc1ccc(N2C(=O)/C(=C/c3cc(OC)c(OC)c(OC)c3)N(CC(=O)OC)C2=S)cc1,i,i,i,i,23µM,?
COC(=O)CSc1ncc2c(n1)-c1ccccc1N(Cc1cccc(F)c1)S2(=O)=O,nt,i,nt,nt,nt,i
O=[N+]([O-])c1ccc(Sc2ccc(Cl)c(Cl)c2)nc1,i,i,i,i,15µM,?
NS(=O)(=O)c1ccc(Sc2nc3ccccc3s2)c([N+](=O)[O-])c1,7.3µM,i,?,i,5.8µM,?
COCc1c(C(=O)N2CCN(CCOc3ccccc3)CC2)oc2ccccc12,i,i,i[9.24 µM],?,i,?
Clc1nc(NCc2cccs2)c2[nH]cnc2n1,nt,i,nt,nt,nt,i
CCC(O)(c1ccc(OC)cc1)C(CN1CCOCC1)c1ccccc1 (centres undefined),i,i,i,i,?,i
COc1ccc(C(=O)Nc2cccc(OC)c2)cc1,i,?,i,i,i,i
O=[N+]([O-])c1ccc(S(=O)(=O)CC2CSc3nc4ccccc4n32)cc1 (centres undefined),i,1.8µM,i,?,i,2.6µM
COc1ccc(NC(=S)NC23CN4CN(CN(C4)C2)C3)cc1,i,i,i,0.52µM,i,i
O=C(NCCCN1CCN(c2ccc(F)cc2)CC1)c1sc2ncccc2c1-n1cccc1,nt,i,nt,nt,nt,i
Cc1ccnc(NC(=O)c2ccccc2NC(=O)C(C)(C)C)c1,?,?,?,16µM,16µM,10µM
CCOc1ccc(C2OCCC(C)O2)cc1OC (centres undefined),i,i,i,i,i,i
NS(=O)(=O)c1ccc(N=Nc2ccc(O)c3ncccc23)cc1,23µM,?,?,?,?,i
O=C(CCn1c(=O)c2sccc2n(CC(=O)NCc2ccco2)c1=O)NCc1ccccc1,i,i,0.1µM,i,i,i
SMILES,HT1080 IDH1KD tx,KB-3-1 tox,HT1080NT lethal,SW480 rereplic,MCF10A rerep,KB-V1 MDR tox
C/C=C(\C)C(=O)O[C@H](c1cc2ccc(=O)oc2cc1OC)[C@@H](O)C(C)(C)O,i,i,i,i,i,i
Cc1ccc2c(=O)n3c(nc2c1)C(Cc1ccc(O)cc1)NC(=O)c1cc2ccccc2cc1-3 (centres undefined),6.5µM,16µM,5.2µM,nt,nt,?
N#Cc1c(C(F)(F)F)cc(-c2cccs2)nc1SCc1ccccc1F,nt,i,nt,nt,nt,?
CCCC(=O)Nc1c2c(nc3ccccc13)N(c1ccccc1)CC2,25.9µM,i,?,?,?,i
CCOc1ccc(CNC(=O)CCC(=O)N2CC3CCCN3c3ccccc32)cc1 (centres undefined),nt,i,nt,nt,nt,i
COCCn1c(-c2ccc(-c3ccccc3Cl)o2)nc2c1c(=O)[nH]c(=O)n2CC(C)C,i,i,i,?,12µM,i
Cc1ccc(C)c(NC(=O)C(Sc2nc3ccc(C)cc3[nH]2)c2ccccc2)c1 (centres undefined),?,i,?,?,20.6µM,i
O=C(NCC(c1ccco1)N1CCCCC1)c1ccc(COc2ccc(Cl)cc2)cc1 (centres undefined),?,?,18.4µM,?,?,i
CCOc1ccc(C2CC(=O)NC3=C2C(=O)CCC3)cc1 (centres undefined),i,i,i,i,i,i
CC(NC(=O)CCNS(=O)(=O)c1cccc2nonc12)c1ccccc1 (centres undefined),i,i,i,i,i,i
O=C(Nc1ccc(Cl)cc1)C1CCC(=O)N1Cc1ccccc1Cl (centres undefined),i[9.24 µM],i,i,i,i,?
CCNc1ccc(S(=O)(=O)N(C)C)cc1NCC(=O)Nc1ccccc1F,i,i,i,i,i,i
CCn1c(SCC(=O)Nc2ccc3c(c2)oc2ccccc23)nnc1-c1ccc(N)cc1,?,?,?,?,?,18µM
CC(C)CC(=O)NC(NC(=S)Nc1ccccc1)C(Cl)(Cl)Cl (centres undefined),?,i,i,i,i,?
NC(=O)c1nsc(C(=O)N(c2ccccc2)C(C(=O)NC2CCCC2)c2ccc3ncccc3c2)c1N (centres undefined),i,i,i,i,20.6µM,i
CCC1CCCCN1C(=O)CSc1nnc(N)s1 (centres undefined),i,i,i,i,i,?
CCn1cnc2c(=O)oc3ccc(S(=O)(=O)N4CCN(c5cc(C)ccc5C)CC4)cc3c21,nt,i,nt,nt,nt,i
N#CNC(=Nc1ccc(F)cc1)SCc1ccccc1,i,i,i,3.66µM,?,i
CCN(CC)c1ccc(N=Cc2c(C)[nH]c3ccccc23)cc1,?,i,?,8.2µM,i,i
CCc1nnc(NC(=O)CN2C(=O)N(C)C3(CCCCC3)C2=O)s1,i,i,i,i,i,i
Clc1ccccc1-c1ccc(/C=N/n2cnnc2)o1,i,5.8µM,i,i,i,3.3µM
Cn1nc([N+](=O)[O-])nc1S(C)(=O)=O,16µM,?,16µM,9.2µM,5.8µM,?
COc1ccccc1N1CCN(C(=O)c2cc(CC(C)C)on2)CC1,nt,i,nt,nt,nt,i
